According to PubChem BioAssay (Tox21):
Results filed as inconclusive are left out. The source made the active and inactive calls. Calls follow the shape of the full dose curve.

Target: Progesterone receptor (Homo sapiens) (UniProt P06401)
Test: qHTS assay to identify small molecule agonists of the progesterone receptor (PR) signaling pathway (AID 1346784); also: nearly all actives have a fitted effect of over 30% in size
Details: PR-UAS-bla HEK293T, beta-lactamase FRET ratio, 16 h; series mostly up to 92.4 µM; activation: at the top concentration
Description: U.S. Tox21 Program National Center for Advancing Translational Sciences [NCATS] NIH Chemical Genomics Center [NCGC] U.S. Environmental Protection Agency [EPA] National Institutes of Environmental Health Sciences [NIEHS] National Toxicology Program [NTP] U.S. Food and Drug Administration [FDA] […] Endocrine disrupting chemicals (EDCs) and their interactions with steroid hormone receptors like PR causes disruption of normal endocrine function. To identify the compounds that activate PR signaling, a PR-UAS-bla GripTite cell line i.e. PR-UAS-bla HEK 293T (Invitrogen, Carlsbad, CA, USA) containing a beta-lactamase reporter gene under the control of an Upstream Activator Sequence (UAS) was used to screen Tox21 10K compound library.
Tox21 Assay Protocol Summary: PR-UAS-bla HEK 293T cells were dispensed at 3,000 cells/5 uL of assay medium containing 2% charcoal stripped FBS per well into black wall/clear-bottom 1536-well plates using a Multidrop Combi (ThermoFisher Scientific, Waltham, MA) dispenser. After the assay plates were incubated at a 37C and 5% CO2 for 6hr, 23 nL of compounds dissolved in DMSO, positive controls or DMSO only was transferred to the assay plate by a Pintool station (Kalypsys, San Diego, CA). The plates were incubated at 37C and 5% CO2 for 16hr. Then 1 uL of LiveBLAzer B/G FRET substrate was added using a BioRAPTR FRD (Flying Reagent Dispenser, Aurora Discovery, San Diego, CA). After the plates were incubated at room temperature for 2 hours, fluorescence intensity was measured by an Envision plate reader (PerkinElmer, Shelton, CT).
% is scaled to controls: 0 for no effect and ±100 for the full control effect; potency is read from the fitted curve at half-maximal effect.

Chain of Progesterone receptor (Homo sapiens) (P06401 whole entry, looked up): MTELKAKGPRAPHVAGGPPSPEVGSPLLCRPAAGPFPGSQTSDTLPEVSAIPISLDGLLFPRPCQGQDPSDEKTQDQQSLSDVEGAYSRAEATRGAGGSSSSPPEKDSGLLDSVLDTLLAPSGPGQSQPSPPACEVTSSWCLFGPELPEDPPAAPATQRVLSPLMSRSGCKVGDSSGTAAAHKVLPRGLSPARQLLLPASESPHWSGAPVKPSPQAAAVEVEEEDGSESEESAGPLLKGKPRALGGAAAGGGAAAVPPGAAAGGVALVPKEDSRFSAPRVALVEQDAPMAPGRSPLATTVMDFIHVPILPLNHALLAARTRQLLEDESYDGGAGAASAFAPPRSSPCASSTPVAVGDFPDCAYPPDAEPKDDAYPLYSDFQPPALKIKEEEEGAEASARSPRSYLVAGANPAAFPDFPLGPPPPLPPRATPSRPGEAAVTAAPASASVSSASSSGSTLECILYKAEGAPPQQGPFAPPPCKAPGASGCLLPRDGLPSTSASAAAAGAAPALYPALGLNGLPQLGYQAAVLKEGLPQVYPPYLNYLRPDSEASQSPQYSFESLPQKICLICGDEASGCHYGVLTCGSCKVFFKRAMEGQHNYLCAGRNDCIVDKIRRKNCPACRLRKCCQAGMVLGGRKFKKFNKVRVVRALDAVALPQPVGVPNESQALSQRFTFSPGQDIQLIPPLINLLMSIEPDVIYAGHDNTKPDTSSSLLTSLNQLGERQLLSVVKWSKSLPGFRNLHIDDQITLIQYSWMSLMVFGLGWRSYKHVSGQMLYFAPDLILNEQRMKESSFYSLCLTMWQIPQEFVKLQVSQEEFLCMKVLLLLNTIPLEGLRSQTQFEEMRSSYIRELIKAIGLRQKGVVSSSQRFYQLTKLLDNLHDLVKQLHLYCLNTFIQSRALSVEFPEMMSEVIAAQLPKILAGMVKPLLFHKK

SMILES	activation	Potency
CCC(C)(C)C1CCC(OC)CC1 (stereo not given)	-0.434% (inactive)	–
NC(=O)c1ncn([C@@H]2O[C@H](CO)[C@@H](O)[C@H]2O)c1N	0.408% [at 42.5 µM] (inactive)	–
C1COCCO1	2.35% (inactive)	–
CCCCOCC(C)OCC(C)O (stereo not given)	2.36% (inactive)	–
CCCc1ccccc1O	0.549% (inactive)	–
CCCCCCCCCCCCCCCCCC(=O)OCCCCCCCCCCCCCC(C)C	0.347% (inactive)	–
Cc1c(F)cc2c(=O)c(C(=O)O)cn3c2c1CCC3C (stereo not given)	4.87% [at 42.5 µM] (inactive)	–
O=S(=O)(c1cccc2cnccc12)N1CCCNCC1	-3.56% [at 42.5 µM] (inactive)	–
CC(C)(O)C(=O)c1ccc(OCCO)cc1	-0.295% (inactive)	–
OCC(O)[C@@H](O)[C@H](O)[C@H](O)CO[C@H]1O[C@H](CO)[C@@H](O)[C@H](O)[C@H]1O (stereo not given in full)	0.0616% (inactive)	–
CCCCCCCCCCCCI	2.84% (inactive)	–
C=C(C)[C@H]1CC=C(C)CC1	1.01% (inactive)	–
CN(C)CCn1nnnc1SCC1=C(C(=O)O)N2C(=O)[C@@H](NC(=O)Cc3csc(N)n3)[C@H]2SC1	2.59% [at 42.5 µM] (inactive)	–
O=C(O)c1cccc(C(=O)O)n1	-1.91% (inactive)	–
Cc1nccn1CC1CCc2c(c3ccccc3n2C)C1=O (stereo not given)	-1.18% [at 42.5 µM] (inactive)	–
C=C(C)C1CC=C(C)C(O)C1 (stereo not given)	–	17.3 µM (active)
CC(C)c1cccc(C(C)C)c1N	-0.376% (inactive)	–
Nc1[nH]c(=O)ncc1F	1.2% [at 42.5 µM] (inactive)	–
CCCCCCCCCCCl	0.65% (inactive)	–
O=c1[nH]c(=O)n([C@H]2O[C@H](CO)[C@@H](O)[C@@H]2O)cc1/C=C\Br	-1.01% [at 42.5 µM] (inactive)	–

SMILES	activation	Potency
CCCCCOC(=O)Nc1nc(=O)n([C@@H]2O[C@H](C)[C@@H](O)[C@H]2O)cc1F	0.302% [at 42.5 µM] (inactive)	–
CC/C=C\C#N	0.333% (inactive)	–
CC1=CC(C)C(C=O)C(C)C1 (stereo not given)	-0.717% (inactive)	–
CC(C=O)Cc1ccc(C(C)C)cc1 (stereo not given)	-0.192% (inactive)	–
C=C(C)C(=O)NCCCN(C)C	-0.659% (inactive)	–
CCCC=O	-0.934% (inactive)	–
COc1cc(CCC(C)=O)ccc1O	-0.59% (inactive)	–
C#CC(O)C(CC)CCCC (stereo not given)	-0.283% (inactive)	–
CNC(=O)c1c(I)c(NC(=O)CCCCC(=O)Nc2c(I)c(C(=O)O)c(I)c(C(=O)NC)c2I)c(I)c(C(=O)O)c1I	4.27% [at 42.5 µM] (inactive)	–
CC(CCO)CCCC(C)(C)O (stereo not given)	-2.12% (inactive)	–
COC(=O)CCCCCCCCC(=O)OC	1.4% (inactive)	–
COc1cc(O)cc(O)c1	1.94% [at 42.5 µM] (inactive)	–
CN(C)CCOC(c1ccc(Cl)cc1)c1ccccn1 (stereo not given)	-2.22% [at 42.5 µM] (inactive)	–
O=C(O)c1ccccc1-c1ccc(C(F)(F)F)cc1	1.22% [at 42.5 µM] (inactive)	–
COc1cccc(OC)c1	-0.237% (inactive)	–
COC(=O)C1=C(C)NC(C)=C(C(=O)OCC(C)=O)C1c1ccccc1[N+](=O)[O-] (stereo not given)	-0.155% [at 42.5 µM] (inactive)	–
C[C@H](O)C(=O)Nc1c(I)c(C(=O)NC(CO)CO)c(I)c(C(=O)NC(CO)CO)c1I	-0.33% [at 42.5 µM] (inactive)	–
NCCN1CCNC1=O	0.721% (inactive)	–
C=CCOc1nc(OCC=C)nc(OCC=C)n1	-1.28% (inactive)	–
Oc1cc(O)c2c(c1)O[C@H](c1ccc(O)c(O)c1)[C@H](O)C2	-1.85% [at 42.5 µM] (inactive)	–
